For one compound, normalized growth results are on record in PubChem BioAssay AID1159580 (chemical genetic matrix, 2015).

The whole screen tested about 5,500 compounds, of which about 2,000 (36%) were called active. Not shown: some 18% with an inconclusive outcome. The list shows a part of the results. A number with no mark means an inactive call. No stated cut-off is given here; in the data, active means normalized growth mostly below about 0.91 (no sharp cut-off); inconclusive means no clear call, values can overlap the other calls; inactive means mostly above about 0.92.

The assay can be described thus: chemical genetic growth profiling, strain panel (AID 1159580).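 Further: tested at 20 µM; growth read once vehicle control cultures reached saturation at 30 °C; 1 = growth at the plate median or of vehicle wells.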 To be noted: S. cerevisiae deletion strains, growth OD.

Take `CCN(CC)CC#CCOC(=O)C(O)(c1ccccc1)C1CCCCC1` (stereo unspecified): the normalized growth by setting is: (locus YAL013W, strain DEP1, stronger effect = lower value) 1; (locus YAL040C, strain CLN3, stronger effect = lower value) 1; (locus YCL061C, strain MRC1 (second series), stronger effect = lower value) 1; (locus YDR150W, strain NUM1, stronger effect = lower value) 1; (locus YDR363W, strain ESC2, stronger effect = lower value) 1.01; (locus YER002W, strain NOP16, stronger effect = lower value) 1.06. For the same compound, the normalized growth (locus YHR030C, strain SLT2, stronger effect = lower value) was 0.985; the normalized growth (locus YHR079C, strain IRE1, stronger effect = lower value) was 0.996; the normalized growth (locus YJL095W, strain BCK1, stronger effect = lower value) was 1.05; the normalized growth (locus YJR066W, strain TOR1, stronger effect = lower value) was 0.927; the normalized growth (locus YLR113W, strain HOG1, stronger effect = lower value) was 1.04; the normalized growth (locus YNL128W, strain TEP1, stronger effect = lower value) was 1.11 [resistant] (active). Further, the normalized growth is, setting by setting: (locus YNL175C, strain NOP13, stronger effect = lower value) 1.06; (locus YNL183C, strain NPR1, stronger effect = lower value) 0.96; (locus YNL197C, strain WHI3, stronger effect = lower value) 1.05; (locus YNL224C, strain SQS1, stronger effect = lower value) 1.02; (locus YOR083W, strain WHI5 (second series), stronger effect = lower value) 0.998; (locus YOR231W, strain MKK1, stronger effect = lower value) 0.989. In addition, the normalized growth (locus YPL055C, strain LGE1, stronger effect = lower value) was 1; the normalized growth (locus YPL241C, strain CIN2, stronger effect = lower value) was 1; the normalized growth (locus YPL256C, strain CLN2, stronger effect = lower value) is 1.
